Assay [1] in a line: qHTS of pediatric cancer cell lines to identify multiple opportunities for drug repurposing: Primary screen for SK-N-MC cells (AID 1347093). Also: potency is read from the fitted curve at half-maximal effect. An outline of the steps:
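Metabolically active cells were quantified by ATP-dependent luminescence (CellTiter-Glo, 15 min at room temperature) following 48 h treatment. Cells had been plated at 500-1,000 per well and settled for 5 h beforehand.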
In general terms: Quantitative high-throughput screening tests each substance at several concentrations.

A short description of assay [2]: qHTS of pediatric cancer cell lines to identify multiple opportunities for drug repurposing: Primary screen for BT-37 cells (AID 1347094). Also: series mostly up to about 57 µM. An outline of the steps: (§1)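 Following a 5-hour attachment period, cells at 500-1,000/well received compounds and were cultured for 48 hours. CellTiter-Glo was added and luminescence read to estimate viable, metabolically active cells.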

The nature of assay [3]: qHTS of pediatric cancer cell lines to identify multiple opportunities for drug repurposing: Primary screen for NB-EBc1 cells (AID 1347095). An outline of the steps: as §1
Assay [4] can be described thus: qHTS of pediatric cancer cell lines to identify multiple opportunities for drug repurposing: Primary screen for U-2 OS cells (AID 1347096). Also: nearly all actives have a fitted effect of over 50% in size. The gist of the method:
(§2)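 Cells (500-1,000/well) in growth media were settled 5 h at 37 degrees C, then given compounds for 48 h. Viability was read as CellTiter-Glo luminescence. Primary runs used MIPE at 11 points (0.78 nM-46 µM) and NPC at 8 points (0.59 nM-46 µM); follow-ups used 11 points.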

The nature of assay [5]: qHTS of pediatric cancer cell lines to identify multiple opportunities for drug repurposing: Primary screen for Saos-2 cells (AID 1347097). Also: nearly all actives have a fitted effect of over 40% in size. The gist of the method:
as §1

A short description of assay [6]: qHTS of pediatric cancer cell lines to identify multiple opportunities for drug repurposing: Primary screen for SK-N-SH cells (AID 1347098).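 Also: DMSO served as neutral control and bortezomib at 2.3 µM as positive control; nearly all actives have a fitted effect of over 65% in size.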 An outline of the steps: (§3)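 Cells (500-1,000/well) rested 5 h, then received compounds for 48 h; metabolically active cells were measured by CellTiter-Glo luminescence. Final concentrations spanned up to 46 µM (MIPE, 11-point) or 0.59 nM-46 µM (NPC, 8-point) in primary screens, 11-point in follow-ups.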

Assay [7] in a line: qHTS of pediatric cancer cell lines to identify multiple opportunities for drug repurposing: Primary screen for NB1643 cells (AID 1347099). Also: nearly all actives have a fitted effect of over 50% in size. An outline of the steps:
as §1

Assay [8] in a line: qHTS of pediatric cancer cell lines to identify multiple opportunities for drug repurposing: Primary screen for LAN-5 cells (AID 1347100). The gist of the method:
as §2

Assay [9] can be described thus: qHTS of pediatric cancer cell lines to identify multiple opportunities for drug repurposing: Primary screen for BT-12 cells (AID 1347101). Also: nearly all actives have a fitted effect of over 25% in size. An outline of the steps: as §3
The nature of assay [10]: qHTS of pediatric cancer cell lines to identify multiple opportunities for drug repurposing: Primary screen for Rh18 cells (AID 1347102). Also: nearly all actives have a fitted effect of over 65% in size. The gist of the method:
as §2

Records with an inconclusive call do not appear. A number with no mark means an inactive call. The source made the active and inactive calls. Calls follow the shape of the dose curve; as a rule, active = well fitted curve in the direction sought with a large enough effect; inconclusive = small, poorly fitted or top-dose-only effect, or another doubt; inactive = no such curve, though single readings can be large; an effect the other way counts as inactive or inconclusive.

On to `Cc1nc([N+](=O)[O-])cn1-c1ccc([N+](=O)[O-])cc1`, for which the Potency result in [1], in assay [2], in [3], in [4], in assay [5] and in [6] was “inactive” throughout. For the same compound, the Potency entry in assay [7], in [8], in assay [9] and in assay [10] was “inactive” each time.

Take `Cc1cccc(OCC(O)CNC(C)(C)C)c1C` (centres undefined): the Potency result in [1], in assay [2], in [3], in assay [4], in assay [5] and in assay [6] was “inactive” each time. For the same compound, the Potency result in assay [7], in assay [8], in assay [9] and in [10] was “inactive” each time.

Turning to `COC(=O)/C=C(/C)N`, the Potency result in assay [1], in assay [2], in assay [3], in [4], in assay [5] and in assay [6] was “inactive” in each case. In addition, the Potency entry in assay [7], in assay [8], in [9] and in assay [10] was “inactive” each time.

On to `CCOC(=O)C(O)c1ccccc1` (centres undefined), for which the Potency result in [1], in [2], in assay [3], in assay [4], in assay [5] and in [6] was “inactive” in each case. Besides, the Potency result in [7], in [8], in [9] and in [10] was “inactive” each time.

On to `Oc1ccc(CCNCCCCCCNCCc2ccccc2)cc1O`, for which the Potency in [1] is 23.7 µM (active). Moreover, the Potency entry in assay [2], in [3] and in assay [4] was “inactive” in each case.

As to `CCCC(=O)O[C@]1(C(=O)COC(=O)CC)CC[C@H]2[C@@H]3CCC4=CC(=O)CC[C@]4(C)[C@H]3[C@@H](O)C[C@@]21C`, the Potency entry in assay [1], in assay [2], in assay [3], in [4], in assay [5] and in [6] was “inactive” throughout. Further, the Potency entry in assay [7], in assay [8], in assay [9] and in assay [10] was “inactive” in each case.

Consider `O=C1NC(c2ccccc2)(c2ccccc2)C(=O)N1COP(=O)(O)O`, for which the Potency entry in [1], in [2], in assay [3], in assay [4], in assay [5] and in [6] was “inactive” each time. Further, the Potency entry in assay [7], in assay [8], in assay [9] and in assay [10] was “inactive” in each case.

Take `O=c1[nH]c2ccccc2c(=O)n1CCCl`: the Potency result in [1], in [2], in assay [3], in assay [4], in assay [5] and in [6] was “inactive” each time. Moreover, the Potency result in assay [7], in assay [8], in assay [9] and in assay [10] was “inactive” each time.

For `O=[N+]([O-])c1nccn1CO[C@@H](CO)[C@H](O)CO`, the Potency result in assay [1], in assay [2], in assay [3], in [4], in assay [5] and in assay [6] was “inactive” throughout. The Potency result in assay [7], in assay [8], in assay [9] and in assay [10] was “inactive” in each case.

For the compound `NC(=O)NC1N=C([O][Al])NC1=O` (centres undefined), the Potency result in [1], in [2], in assay [3], in [4], in assay [5] and in assay [6] was “inactive” throughout. Besides, the Potency result in assay [7], in [8], in assay [9] and in [10] was “inactive” in each case.

Take `CCCCCC1Nc2cc(C(F)(F)F)c(S(N)(=O)=O)cc2S(=O)(=O)N1` (centres undefined): the Potency result in [1], in assay [2], in [3], in assay [4], in assay [5] and in assay [6] was “inactive” each time. Further, the Potency entry in [7], in assay [8], in assay [9] and in assay [10] was “inactive” throughout.

With `CCOC(=O)NNc1nncc2ccccc12`, the Potency entry in [1], in assay [2], in assay [3], in assay [4], in assay [5] and in [6] was “inactive” each time. Further, the Potency result in assay [7], in assay [8], in [9] and in assay [10] was “inactive” in each case.

`C[N+]1(CC2COC(c3ccccc3)(c3ccccc3)O2)CCCCC1` (centres undefined): the Potency entry in assay [1], in assay [2], in assay [3], in assay [4], in assay [5] and in assay [6] was “inactive” in each case. Besides, the Potency result in [7], in assay [8], in assay [9] and in assay [10] was “inactive” in each case.

For the compound `CC1(C)S[C@@H]2[C@H](NC(=O)C(c3ccccc3)S(=O)(=O)O)C(=O)N2[C@H]1C(=O)O` (some centres undefined), the Potency result in assay [1], in [2], in [3], in assay [4], in [5] and in assay [6] was “inactive” throughout. For the same compound, the Potency entry in assay [7], in assay [8], in assay [9] and in assay [10] was “inactive” in each case.

Turning to `CCCc1ncc(C(=O)O)s1`, the Potency result in assay [1], in assay [2], in [3], in [4], in assay [5] and in [6] was “inactive” in each case. Also, the Potency result in [7], in assay [8], in assay [9] and in [10] was “inactive” each time.

For `O=C1Cc2cc(Cl)ccc2N1`, the Potency result in [1], in assay [2], in [3], in [4], in assay [5] and in assay [6] was “inactive” throughout. Also, the Potency result in assay [7], in assay [8], in assay [9] and in assay [10] was “inactive” each time.

Take `CCC(C(=O)NC(=O)NC(C)=O)c1ccccc1` (centres undefined): the Potency entry in [1], in assay [2], in assay [3], in [4], in assay [5] and in assay [6] was “inactive” in each case. Also, the Potency result in [7], in [8], in assay [9] and in assay [10] was “inactive” throughout.

On to `CCCCC(=O)OCC(=O)[C@H]1[C@H](C)C[C@H]2[C@@H]3C[C@H](F)C4=CC(=O)C=C[C@]4(C)[C@@]3(F)[C@@H](O)C[C@@]21C`, for which the Potency result in assay [1], in assay [2], in [3], in assay [4], in assay [5] and in assay [6] was “inactive” throughout. Besides, the Potency entry in assay [7], in [8], in assay [9] and in assay [10] was “inactive” each time.

Turning to `CC1CC(=O)NN=C1c1ccc(NCC(C)(C)NCC(O)COc2cc(Cl)ccc2C#N)cc1` (centres undefined), the Potency result in assay [1], in assay [2], in [3], in assay [4], in assay [5] and in [6] was “inactive” throughout. Also, the Potency entry in assay [7], in assay [8], in [9] and in [10] was “inactive” in each case.

For `CCOC(=O)O[C@]1(C(=O)OCCl)CC[C@H]2[C@@H]3CCC4=CC(=O)C=C[C@]4(C)[C@H]3[C@@H](O)C[C@@]21C`, the Potency result in assay [1], in [2], in assay [3], in assay [4], in [5] and in [6] was “inactive” each time. Besides, the Potency result in assay [7], in assay [8], in assay [9] and in assay [10] was “inactive” in each case.

On to `CNC(=O)c1c(I)c(NC(C)=O)c(I)c(C(=O)O)c1I`, for which the Potency result in [1], in assay [2], in [3], in assay [4], in assay [5] and in [6] was “inactive” throughout. In addition, the Potency result in assay [7], in assay [8], in [9] and in assay [10] was “inactive” in each case.

For the compound `O=C(O)c1cn(C2CC2)c2cc(Cl)c(F)cc2c1=O`, the Potency result in [1], in assay [2], in assay [3], in assay [4], in assay [5] and in assay [6] was “inactive” each time. Also, the Potency result in assay [7], in assay [8], in assay [9] and in [10] was “inactive” each time.
